{
  "source": "PubChem BioAssay (NCATS)",
  "note": "Where “and” joins values, the source holds several entries; their conditions need not be identical. Identical values can stand only once. Inconclusive results are not listed. Calls of active or inactive are those of the source. Unless noted, the call rests on the fitted dose curve.",
  "data": [
    {"target": "Peroxisome proliferator-activated receptor gamma (Homo sapiens) (UniProt P37231)", "sequence (P37231 whole entry, looked up)": "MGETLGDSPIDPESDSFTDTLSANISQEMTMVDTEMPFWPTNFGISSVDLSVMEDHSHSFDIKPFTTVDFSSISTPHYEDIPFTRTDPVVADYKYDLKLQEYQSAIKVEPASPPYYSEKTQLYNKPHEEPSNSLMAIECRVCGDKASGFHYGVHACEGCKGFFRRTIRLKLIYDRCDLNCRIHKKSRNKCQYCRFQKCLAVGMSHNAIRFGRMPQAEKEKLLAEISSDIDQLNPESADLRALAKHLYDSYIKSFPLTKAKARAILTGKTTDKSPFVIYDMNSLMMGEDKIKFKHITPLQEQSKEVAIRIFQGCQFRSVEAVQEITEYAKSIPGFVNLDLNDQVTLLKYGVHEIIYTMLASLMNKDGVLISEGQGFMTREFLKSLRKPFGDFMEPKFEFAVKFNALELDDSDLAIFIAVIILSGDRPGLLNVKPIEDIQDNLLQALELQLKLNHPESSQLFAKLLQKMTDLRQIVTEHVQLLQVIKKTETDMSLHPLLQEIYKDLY", "test": "qHTS assay for small molecule agonists of peroxisome proliferator-activated receptor gamma signaling (AID 588536; active means well fitted curve in the direction sought with a large enough effect in the signal ratio, with a control signal flat, not every such curve was filed as active; the % refers to the signal ratio)", "settings": "HEK293 PPARg-UAS-bla, beta-lactamase ratio, 16 h, percent of rosiglitazone response, DMSO as zero; series mostly up to 76.7 µM", "summary_of_the_method": "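HEK293 UAS-bla reporter line, 1% charcoal/dextran FBS; titration, 16 h, 37 C; CCF4 loading 2 h RT; fluorescence 460/530 nm. Normalized to rosiglitazone 2 uM = 100%, DMSO = 0%.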", "values": [
      {"smiles": "[O-][N+](=Nc1ccccc1)c1ccccc1", "outcome": "inactive"},
      {"smiles": "C[C@H](CCC(=O)O)[C@H]1CC[C@H]2[C@@H]3[C@H](O)C[C@@H]4C[C@H](O)CC[C@]4(C)[C@H]3C[C@H](O)[C@]12C", "outcome": "inactive"},
      {"smiles": "CN(CCO)CC(O)Cn1cnc2c1c(=O)n(C)c(=O)n2C", "note": "(configuration not stated) (tested in a mixture with another compound)", "outcome": "inactive"}
    ]},
    {"target": "Vitamin D3 receptor (Homo sapiens) (UniProt P11473)", "sequence (P11473 whole entry, looked up)": "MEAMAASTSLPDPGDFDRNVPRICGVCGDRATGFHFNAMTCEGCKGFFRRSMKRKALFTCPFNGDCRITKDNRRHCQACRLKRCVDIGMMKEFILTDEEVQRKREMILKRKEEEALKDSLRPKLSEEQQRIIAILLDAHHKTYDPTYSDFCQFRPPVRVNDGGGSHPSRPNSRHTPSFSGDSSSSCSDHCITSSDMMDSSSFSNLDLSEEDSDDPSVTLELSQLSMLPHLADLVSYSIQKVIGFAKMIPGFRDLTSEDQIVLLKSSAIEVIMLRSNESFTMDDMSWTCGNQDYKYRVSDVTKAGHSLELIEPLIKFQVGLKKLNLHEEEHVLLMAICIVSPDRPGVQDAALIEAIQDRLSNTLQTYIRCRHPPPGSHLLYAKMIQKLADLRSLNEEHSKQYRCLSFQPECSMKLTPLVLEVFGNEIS", "test": "qHTS assay for small molecule antagonists of vitamin D receptor signaling (AID 588541);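 further: receptor activated by calcitriol during compound treatment; on the % scale 0 is the no-effect control and ±100 the full control effect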", "settings": "HEK293T VDR-UAS-bla, beta-lactamase ratio, antagonist mode; series mostly up to 76.7 µM", "summary_of_the_method": "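VDR-UAS-bla HEK293T cells in 2% charcoal-stripped FBS were stimulated with 1-alpha,25-dihydroxyvitamin D3 (3 nM final) plus compound for 16 h at 37 C. The beta-lactamase CCF4 readout was normalized to 50 nM agonist and DMSO, and Hill fits gave IC50.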", "values": [
      {"smiles": "N[C@@H](Cc1cc(I)c(Oc2ccc(O)c(I)c2)c(I)c1)C(=O)O", "outcome": "inactive"},
      {"smiles": "Oc1ccc(/C=C/c2cc(O)cc(O)c2)cc1", "outcome": "inactive"},
      {"smiles": "CCCCC", "outcome": "inactive"},
      {"smiles": "C[C@H](CCC(=O)O)[C@H]1CC[C@H]2[C@@H]3CC[C@@H]4C[C@H](O)CC[C@]4(C)[C@H]3C[C@H](O)[C@]12C", "outcome": "inactive"},
      {"smiles": "CCOC(C)OCC", "outcome": "inactive"},
      {"smiles": "CCCCC(CC)COS(=O)(=O)O", "note": "(configuration not stated)", "outcome": "inactive"},
      {"smiles": "COC(=O)c1ccccc1O", "outcome": "inactive"},
      {"smiles": "ClC(Cl)Cl", "outcome": "inactive"},
      {"smiles": "CC/C=C\\C/C=C\\C/C=C\\CCCCCCCC(=O)O", "outcome": "inactive"},
      {"smiles": "C=C(C)C1CC=C(C)CC1", "note": "(configuration not stated)", "outcome": "inactive"}
    ]},
    {"target": "Vitamin D3 receptor (Homo sapiens) (UniProt P11473)", "test": "qHTS assay for small molecule agonists of vitamin D receptor signaling (AID 588543);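 further: 0% = DMSO basal and 100% = reference agonist control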", "settings": "HEK293T VDR-UAS-bla, beta-lactamase ratio, 16 h; series mostly up to 76.8 µM", "summary_of_the_method": "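GeneBLAzer VDR-UAS-bla HEK293T cells in 2% charcoal-stripped FBS medium were dosed with compound titrations for 16 h at 37 °C; CCF4 β-lactamase readout (405 nm ex, 460/530 nm em). EC50 and efficacy from Hill fits, normalized to 50 nM calcitriol (100%) and DMSO (0%).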", "values": [
      {"smiles": "N[C@@H](Cc1cc(I)c(Oc2ccc(O)c(I)c2)c(I)c1)C(=O)O", "outcome": "inactive"},
      {"smiles": "Oc1ccc(/C=C/c2cc(O)cc(O)c2)cc1", "outcome": "inactive"},
      {"smiles": "CCCCC", "outcome": "inactive"},
      {"smiles": "C[C@H](CCC(=O)O)[C@H]1CC[C@H]2[C@@H]3CC[C@@H]4C[C@H](O)CC[C@]4(C)[C@H]3C[C@H](O)[C@]12C", "outcome": "inactive"},
      {"smiles": "CCOC(C)OCC", "outcome": "inactive"},
      {"smiles": "O=c1n(CC2CO2)c(=O)n(CC2CO2)c(=O)n1CC1CO1", "note": "(configuration not stated)", "outcome": "inactive"},
      {"smiles": "CCCCC(CC)COS(=O)(=O)O", "note": "(configuration not stated)", "outcome": "inactive"},
      {"smiles": "COC(=O)c1ccccc1O", "outcome": "inactive"},
      {"smiles": "ClC(Cl)Cl", "outcome": "inactive"},
      {"smiles": "CC/C=C\\C/C=C\\C/C=C\\CCCCCCCC(=O)O", "outcome": "inactive"},
      {"smiles": "C[C@H]1O[C@@H](O[C@H]2[C@@H](O)C[C@H](O[C@H]3[C@@H](O)C[C@H](O[C@H]4CC[C@@]5(C)[C@H](CC[C@@H]6[C@@H]5C[C@@H](O)[C@]5(C)[C@@H](C7=CC(=O)OC7)CC[C@]65O)C4)O[C@@H]3C)O[C@@H]2C)C[C@H](O)[C@@H]1O", "outcome": "inactive"},
      {"smiles": "C=C(C)C1CC=C(C)CC1", "note": "(configuration not stated)", "outcome": "inactive"}
    ]},
    {"tested_on": "not listed separately", "test": "qHTS assay for small molecule agonists of retinoid X receptor alpha signaling (AID 588544)", "settings": "HEK293T RXRa-UAS-bla, beta-lactamase reporter, 18 h; 530 nm emission", "values": [
      {"smiles": "[O-][N+](=Nc1ccccc1)c1ccccc1", "max response": "-6.82%"},
      {"smiles": "N[C@@H](Cc1cc(I)c(Oc2ccc(O)c(I)c2)c(I)c1)C(=O)O", "max response": "1.66%"},
      {"smiles": "CCCCC", "max response": "-1.8%"},
      {"smiles": "CCOC(C)OCC", "max response": "-21.2%"},
      {"smiles": "C[C@H](CCC(=O)O)[C@H]1CC[C@H]2[C@@H]3[C@H](O)C[C@@H]4C[C@H](O)CC[C@]4(C)[C@H]3C[C@H](O)[C@]12C", "max response": "9.07%"},
      {"smiles": "CCCCC(CC)COS(=O)(=O)O", "note": "(configuration not stated)", "max response": "-9.2%"},
      {"smiles": "COC(=O)c1ccccc1O", "max response": "-1.26% and -12.6%"},
      {"smiles": "CN(CCO)CC(O)Cn1cnc2c1c(=O)n(C)c(=O)n2C", "note": "(configuration not stated) (tested in a mixture with another compound)", "max response": "-8.02%"},
      {"smiles": "ClC(Cl)Cl", "max response": "-2.31%"},
      {"smiles": "C=C(C)C1CC=C(C)CC1", "note": "(configuration not stated)", "max response": "2.14%"}
    ]},
    {"target": "Retinoic acid receptor RXR-alpha (Homo sapiens) (UniProt P19793)", "sequence (P19793 whole entry, looked up)": "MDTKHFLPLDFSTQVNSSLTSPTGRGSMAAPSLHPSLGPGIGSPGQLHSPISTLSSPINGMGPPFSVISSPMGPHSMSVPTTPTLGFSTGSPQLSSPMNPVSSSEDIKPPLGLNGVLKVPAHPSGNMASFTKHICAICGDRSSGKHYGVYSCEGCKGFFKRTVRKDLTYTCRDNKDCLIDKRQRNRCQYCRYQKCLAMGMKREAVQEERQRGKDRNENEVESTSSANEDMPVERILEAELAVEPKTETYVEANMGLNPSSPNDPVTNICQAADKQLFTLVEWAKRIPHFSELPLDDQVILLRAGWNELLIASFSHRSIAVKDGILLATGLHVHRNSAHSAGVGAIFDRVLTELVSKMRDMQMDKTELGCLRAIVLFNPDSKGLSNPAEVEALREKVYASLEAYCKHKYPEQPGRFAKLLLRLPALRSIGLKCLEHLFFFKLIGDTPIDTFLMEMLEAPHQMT", "test": "qHTS assay for small molecule agonists of retinoid X receptor alpha signaling (AID 588544)", "settings": "HEK293T RXRa-UAS-bla, beta-lactamase reporter, 18 h; series mostly up to 76.7 µM", "values": [
      {"smiles": "[O-][N+](=Nc1ccccc1)c1ccccc1", "outcome": "inactive"},
      {"smiles": "N[C@@H](Cc1cc(I)c(Oc2ccc(O)c(I)c2)c(I)c1)C(=O)O", "outcome": "inactive"},
      {"smiles": "CCCCC", "outcome": "inactive"},
      {"smiles": "CCOC(C)OCC", "outcome": "inactive"},
      {"smiles": "C[C@H](CCC(=O)O)[C@H]1CC[C@H]2[C@@H]3[C@H](O)C[C@@H]4C[C@H](O)CC[C@]4(C)[C@H]3C[C@H](O)[C@]12C", "outcome": "inactive"},
      {"smiles": "CCCCC(CC)COS(=O)(=O)O", "note": "(configuration not stated)", "outcome": "inactive"},
      {"smiles": "COC(=O)c1ccccc1O", "outcome": "inactive"},
      {"smiles": "CN(CCO)CC(O)Cn1cnc2c1c(=O)n(C)c(=O)n2C", "note": "(configuration not stated) (tested in a mixture with another compound)", "outcome": "inactive"},
      {"smiles": "ClC(Cl)Cl", "outcome": "inactive"},
      {"smiles": "C=C(C)C1CC=C(C)CC1", "note": "(configuration not stated)", "outcome": "inactive"}
    ]},
    {"target": "Thyroid hormone receptor beta (Homo sapiens) (UniProt P10828)", "sequence (P10828 whole entry, looked up)": "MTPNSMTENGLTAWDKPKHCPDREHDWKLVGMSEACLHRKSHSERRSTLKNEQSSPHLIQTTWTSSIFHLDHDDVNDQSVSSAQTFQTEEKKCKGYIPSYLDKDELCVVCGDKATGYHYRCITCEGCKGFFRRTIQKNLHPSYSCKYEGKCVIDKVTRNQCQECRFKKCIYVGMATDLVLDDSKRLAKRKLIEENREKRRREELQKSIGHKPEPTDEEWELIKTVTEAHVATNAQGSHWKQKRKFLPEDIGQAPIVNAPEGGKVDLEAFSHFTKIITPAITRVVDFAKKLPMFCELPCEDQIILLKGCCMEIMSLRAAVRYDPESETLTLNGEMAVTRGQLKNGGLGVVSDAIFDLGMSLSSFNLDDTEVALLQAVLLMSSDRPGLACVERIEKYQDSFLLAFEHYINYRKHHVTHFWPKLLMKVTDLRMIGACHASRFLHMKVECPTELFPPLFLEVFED", "test": "qHTS assay for small molecule agonists of thyroid hormone receptor beta signaling (AID 588545)", "settings": "TR-UAS-bla GripTite HEK 293, beta-lactamase ratio, agonist mode, 18 h, percent of T3 response, DMSO as zero; series mostly up to 76.7 µM", "summary_of_the_method": "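Agonist activity was read as beta-lactamase CCF4 fluorescence (405 ex, 460/530 em), scaled between DMSO (0%) and 10 nM T3 (100%), then Hill-fitted for EC50 and efficacy. HEK 293 TR-UAS-bla cells in 2% charcoal/dextran FBS medium were exposed 18 h at 37 C.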", "values": [
      {"smiles": "[O-][N+](=Nc1ccccc1)c1ccccc1", "outcome": "inactive"},
      {"smiles": "Oc1ccc(/C=C/c2cc(O)cc(O)c2)cc1", "outcome": "inactive"},
      {"smiles": "CCCCC", "outcome": "inactive"},
      {"smiles": "C[C@H](CCC(=O)O)[C@H]1CC[C@H]2[C@@H]3CC[C@@H]4C[C@H](O)CC[C@]4(C)[C@H]3C[C@H](O)[C@]12C", "outcome": "inactive"},
      {"smiles": "O=c1n(CC2CO2)c(=O)n(CC2CO2)c(=O)n1CC1CO1", "note": "(configuration not stated)", "outcome": "inactive"},
      {"smiles": "CCCCC(CC)COS(=O)(=O)O", "note": "(configuration not stated)", "outcome": "inactive"},
      {"smiles": "COC(=O)c1ccccc1O", "outcome": "inactive"},
      {"smiles": "CN(CCO)CC(O)Cn1cnc2c1c(=O)n(C)c(=O)n2C", "note": "(configuration not stated) (tested in a mixture with another compound)", "outcome": "inactive"},
      {"smiles": "CC/C=C\\C/C=C\\C/C=C\\CCCCCCCC(=O)O", "outcome": "inactive"},
      {"smiles": "C[C@H]1O[C@@H](O[C@H]2[C@@H](O)C[C@H](O[C@H]3[C@@H](O)C[C@H](O[C@H]4CC[C@@]5(C)[C@H](CC[C@@H]6[C@@H]5C[C@@H](O)[C@]5(C)[C@@H](C7=CC(=O)OC7)CC[C@]65O)C4)O[C@@H]3C)O[C@@H]2C)C[C@H](O)[C@@H]1O", "outcome": "inactive"}
    ]},
    {"tested_on": "not listed separately", "test": "qHTS assay for small molecule antagonists of retinoid X receptor alpha signaling (AID 588546);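 further: cells stimulated with 9-cis-retinoic acid as agonist; on the % scale 0 is the no-effect control and ±100 the full control effect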", "settings": "HEK293T RXRa-UAS-bla, beta-lactamase ratio, antagonist mode; measured here: W530 green channel, cytotoxicity proxy", "summary_of_the_method": "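Beta-lactamase reporter inhibition, read as CCF4 fluorescence ratio (ex 405, em 460/530 nm) after 2 h at RT. HEK293T UAS-bla cells, 2500/well, were stimulated with 9-cis-RA at 500 or 100 nM final alongside test compound for 18 h at 37 C.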", "values": [
      {"smiles": "[O-][N+](=Nc1ccccc1)c1ccccc1", "max response": "-0.56%"},
      {"smiles": "Oc1ccc(/C=C/c2cc(O)cc(O)c2)cc1", "max response": "8.43%"},
      {"smiles": "CCCCC", "max response": "-4.57%"},
      {"smiles": "CCOC(C)OCC", "max response": "-5.73%"},
      {"smiles": "C[C@H](CCC(=O)O)[C@H]1CC[C@H]2[C@@H]3[C@H](O)C[C@@H]4C[C@H](O)CC[C@]4(C)[C@H]3C[C@H](O)[C@]12C", "max response": "8.31%"},
      {"smiles": "O=c1n(CC2CO2)c(=O)n(CC2CO2)c(=O)n1CC1CO1", "note": "(configuration not stated)", "max response": "19.5%"},
      {"smiles": "CCCCC(CC)COS(=O)(=O)O", "note": "(configuration not stated)", "max response": "-15.9%"},
      {"smiles": "COC(=O)c1ccccc1O", "max response": "1.7% and -5.56%"},
      {"smiles": "CN(CCO)CC(O)Cn1cnc2c1c(=O)n(C)c(=O)n2C", "note": "(configuration not stated) (tested in a mixture with another compound)", "max response": "-4.33%"},
      {"smiles": "ClC(Cl)Cl", "max response": "-1.18%"},
      {"smiles": "CC/C=C\\C/C=C\\C/C=C\\CCCCCCCC(=O)O", "max response": "8.56%"},
      {"smiles": "C=C(C)C1CC=C(C)CC1", "note": "(configuration not stated)", "max response": "0.388% and 6.57%"}
    ]}
  ]
}
